Calls of active or inactive are those of the source. Unless noted, the rule behind the calls is not given here.
Tests used:
[1] = tested on: XIP peptide (Xip251-270) binding; assay: small-molecule binders of XIP peptide, primary screen, biochemical, small-molecule microarray, fluorescence 635/667 nm, 0.1 µg/mL protein (AID 1182); conditions: fluorescent protein binding, 635 nm, higher = more signal, called active from +8 up or from −8 down
[2] = tested on: XIP peptide (Xip251-270); assay: small-molecule binders of XIP peptide, primary screen, biochemical, small-molecule microarray, fluorescence 635/667 nm, 0.5 µg/mL protein (AID 1183); conditions: small-molecule microarray binding, fluorescence 635 nm; higher = more signal
[3] = Plasmodium falciparum growth inhibition, primary screen, strain 3D7, DAPI fluorescence, 100 nL (AID 1184);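 note: parasites grown inside human red blood cells in medium with human serum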; conditions: P. falciparum 3D7 growth, 3 d, higher = more signal
[4] = molecular target: Homeobox protein Hox-A13 (Mus musculus) (UniProt Q62424); assay: inhibitors of HoxA13-DNA binding, primary screen, biochemical, fluorescence polarization, labeled oligonucleotide (AID 1185); conditions: 15 min, higher = more signal, called active from +8 up or from −8 down
[5] = inhibitors of hydroxyurea-induced Chk1 phosphorylation, primary screen, imaging, HeLa, phospho-Chk1 antibody, percent positive cells (AID 1186); conditions: hydroxyurea-induced phospho-Chk1 immunofluorescence imaging, higher = more signal
[6] = inhibitors of hydroxyurea-induced Chk1 phosphorylation, primary screen, imaging, HeLa, phospho-Chk1 nuclear intensity (AID 1187); conditions: hydroxyurea-induced phospho-Chk1 immunofluorescence imaging, higher = more signal

Homeobox protein Hox-A13 (Mus musculus), sequence (Q62424 whole entry, looked up): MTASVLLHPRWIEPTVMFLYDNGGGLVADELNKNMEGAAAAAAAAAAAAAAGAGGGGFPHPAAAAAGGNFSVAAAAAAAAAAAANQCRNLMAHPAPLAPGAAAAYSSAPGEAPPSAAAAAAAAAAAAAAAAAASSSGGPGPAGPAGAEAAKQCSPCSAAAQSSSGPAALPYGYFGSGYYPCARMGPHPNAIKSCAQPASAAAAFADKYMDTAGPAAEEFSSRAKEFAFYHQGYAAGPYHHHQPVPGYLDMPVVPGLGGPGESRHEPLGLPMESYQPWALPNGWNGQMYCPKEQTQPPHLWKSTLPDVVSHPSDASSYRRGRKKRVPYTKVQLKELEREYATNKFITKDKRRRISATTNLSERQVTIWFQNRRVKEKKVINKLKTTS

## CO[C@H]1O[C@H](CO)[C@@H](OC(=O)Nc2ccc(C(F)(F)F)cc2)[C@H](OC(=O)Nc2ccccc2-c2ccccc2)[C@H]1OC(=O)Nc1ccccc1-c1ccccc1
[1]
  composite z-score: 0.844 (inactive)
[2]
  composite z-score: 0.701
[3]
  z-score: -1.8
[4]
  z-score: -3.72 (inactive)
[5]
  z-score: 0.83 (inactive)
[6]
  z-score: 0.784 (inactive)

## [N-]=[N+]=NCc1ccccc1[C@@H]1OC(c2ccc(OCCCO)cc2)=N[C@]1(Cc1ccccc1)C(=O)NCc1ccccc1
[1]
  composite z-score: 0.362 (inactive)
[2]
  composite z-score: 0.573
[3]
  z-score: -2.24
[4]
  z-score: 2.8 (inactive)
[5]
  z-score: -0.306 (inactive)
[6]
  z-score: -0.144 (inactive)

## C=CCC(OC(C)=O)[C@@H]1[C@@H](N(Cc2cccc3ccccc23)C(=O)c2ccc(-c3ccccc3)cc2)c2cc(OCCCO)ccc2N1C(=O)c1ccc2ccccc2n1 (some centres not stated)
[1]
  composite z-score: -0.268 (inactive)
[2]
  composite z-score: 0.0494
[3]
  z-score: -0.198
[4]
  z-score: -1.17 (inactive)
[5]
  z-score: 0.116 (inactive)
[6]
  z-score: -0.14 (inactive)

## CC(C)CNC(=O)[C@@H]1c2ccccc2C(=O)N(Cc2ccccc2)[C@H]1c1ccc(CO)cc1
[1]
  composite z-score: 0.906 (inactive)
[2]
  composite z-score: 0.0309
[3]
  z-score: -0.172
[4]
  z-score: -1.68 (inactive)
[5]
  z-score: 0.212 (inactive)
[6]
  z-score: -0.161 (inactive)

## COc1cccc(OC)c1C(=O)O[C@H]1[C@@H]2OC(=O)[C@H](Cc3cccc(Br)c3)C/C=C/C[C@@H](Cc3cccc(Br)c3)C(=O)O[C@H]2[C@@H](OC)O[C@@H]1CO
[1]
  composite z-score: 1.02 (inactive)
[2]
  composite z-score: -0.213
[3]
  z-score: -0.545
[4]
  z-score: -4.16 (inactive)
[5]
  z-score: 0.0558 (inactive)
[6]
  z-score: 0.0783 (inactive)

## CC(C)CNC(=O)[C@@]1(C)c2ccccc2C(=O)N(Cc2cc(F)cc(C(F)(F)F)c2)[C@H]1c1ccc(CO)cc1
[1]
  composite z-score: 2.74 (inactive)
[2]
  composite z-score: 0.467
[3]
  z-score: -0.586
[4]
  z-score: -3.51 (inactive)
[5]
  z-score: -0.143 (inactive)
[6]
  z-score: 0.0394 (inactive)

## C=CCC(OC(C)=O)[C@@H]1[C@@H](N(Cc2cc3ccccc3o2)C(=O)c2cccc3ccccc23)c2cc(OCCCO)ccc2N1C(=O)c1ccc2ccccc2c1 (some centres not stated)
[1]
  composite z-score: 0.0745 (inactive)
[2]
  composite z-score: -0.611
[3]
  z-score: -2.65
[4]
  z-score: -1.34 (inactive)
[5]
  z-score: -0.328 (inactive)
[6]
  z-score: -0.0311 (inactive)

## CN(C)CCCCNC(=O)[C@H]1C[C@H]2C(=O)N[C@@H](Cc3ccccc3)C(=O)N2[C@H]1c1cccc(OCCO)c1
[1]
  composite z-score: -0.0743 (inactive)
[2]
  composite z-score: -0.0022
[3]
  z-score: -0.0613
[4]
  z-score: -3.06 (inactive)
[5]
  z-score: -0.826 (inactive)
[6]
  z-score: -0.851 (inactive)

## CC(C)CNC(=O)[C@@H]1c2ccccc2C(=O)N(C(C)C)[C@H]1c1ccc(CO)cc1
[1]
  composite z-score: -0.885 (inactive)
[2]
  composite z-score: 0.93
[3]
  z-score: 0.643
[4]
  z-score: -0.0386 (inactive)
[5]
  z-score: -0.586 (inactive)
[6]
  z-score: -0.784 (inactive)

## COc1ccc([Si](C)(C)[C@@H]2[C@@H](CCO)O[C@]3(C(=O)N(Cc4ccccc4)c4ccc(N5C(=O)c6ccccc6Oc6ccccc65)cc43)[C@H]2C)cc1
[1]
  composite z-score: 0.664 (inactive)
[2]
  composite z-score: 0.299
[3]
  z-score: -0.119
[4]
  z-score: -1.08 (inactive)
[5]
  z-score: -0.83 (inactive)
[6]
  z-score: -0.253 (inactive)

## CC(C)N1CC=CC23O[C@@H]4C=CCCOC(=O)C4[C@H]2C(=O)N(CCCCCO)[C@@H]3C1=O (some centres not stated)
[1]
  composite z-score: 0.192 (inactive)
[2]
  composite z-score: -0.386
[3]
  z-score: 0.263
[4]
  z-score: -3.86 (inactive)
[5]
  z-score: -0.389 (inactive)
[6]
  z-score: 0.0936 (inactive)

## COc1ccc(C#Cc2ccc3c(c2)[C@]2(C(=O)N3)[C@H](c3ccc(OCCO)cc3)N3[C@H](c4ccccc4)[C@H](c4ccccc4)OC(=O)[C@H]3[C@@H]2C(=O)O)cc1
[1]
  composite z-score: -0.436 (inactive)
[2]
  composite z-score: 0.327
[3]
  z-score: -1.31
[4]
  z-score: -5.36 (inactive)
[5]
  z-score: 0.36 (inactive)
[6]
  z-score: 0.273 (inactive)

## CO[C@H]1O[C@H](CO)[C@@H](OC(=O)Nc2ccccc2)[C@@H]2OC(=O)[C@H](Cc3ccccc3)C/C=C/C[C@@H](Cc3ccccc3)C(=O)O[C@@H]12
[1]
  composite z-score: 1.5 (inactive)
[2]
  composite z-score: 0.539
[3]
  z-score: -1.42
[4]
  z-score: -2.64 (inactive)
[5]
  z-score: -0.62 (inactive)
[6]
  z-score: -0.628 (inactive)

## COc1ccc(C(O)C2C=CC3C(=O)N(C)C(=O)C3N2Nc2ccc([N+](=O)[O-])cc2[N+](=O)[O-])cc1OCc1ccccc1 (configuration not stated)
[1]
  composite z-score: -0.237 (inactive)
[2]
  composite z-score: 0.753
[3]
  z-score: 0.664
[4]
  z-score: -2.98 (inactive)
[5]
  z-score: 0.47 (inactive)
[6]
  z-score: 0.219 (inactive)

## CN(C)CCCCNC(=O)[C@H]1C[C@H]2C(=O)NCC(=O)N2[C@H]1c1cccc(OCCO)c1
[1]
  composite z-score: 0.329 (inactive)
[2]
  composite z-score: 0.129
[3]
  z-score: 0.256
[4]
  z-score: -1.62 (inactive)
[5]
  z-score: -0.46 (inactive)
[6]
  z-score: -0.538 (inactive)

## CC(=O)NCCCC[C@@H]1NC(=O)[C@@H]2C[C@H](C(=O)NCCCCCC[N+](C)(C)C)[C@H](c3ccc(O)cc3)N2C1=O
[1]
  composite z-score: 0.0817 (inactive)
[2]
  composite z-score: 0.846
[3]
  z-score: 1.12
[4]
  z-score: -2.45 (inactive)
[5]
  z-score: 0.956 (inactive)
[6]
  z-score: 0.817 (inactive)

## CC(C)CNC(=O)[C@@H]1c2ccccc2C(=O)N(C2Cc3ccccc3C2)[C@H]1c1ccc(CO)cc1
[1]
  composite z-score: 0.45 (inactive)
[2]
  composite z-score: 0.509
[3]
  z-score: 0.134
[4]
  z-score: -2.36 (inactive)
[5]
  z-score: -0.281 (inactive)
[6]
  z-score: -0.121 (inactive)
